Data on 40 compounds can be found in ChEMBL document CHEMBL3988442, “University of Dundee, Small-Polar-MMV Screening Library” (2021).

The structures appear in SMILES notation.

The assay has as its target T1, Aspartate--tRNA(Asp/Asn) ligase (Mycobacterium tuberculosis (strain ATCC 25618 / H37Rv)) (UniProt P9WFW3).
T1 sequence (whole entry): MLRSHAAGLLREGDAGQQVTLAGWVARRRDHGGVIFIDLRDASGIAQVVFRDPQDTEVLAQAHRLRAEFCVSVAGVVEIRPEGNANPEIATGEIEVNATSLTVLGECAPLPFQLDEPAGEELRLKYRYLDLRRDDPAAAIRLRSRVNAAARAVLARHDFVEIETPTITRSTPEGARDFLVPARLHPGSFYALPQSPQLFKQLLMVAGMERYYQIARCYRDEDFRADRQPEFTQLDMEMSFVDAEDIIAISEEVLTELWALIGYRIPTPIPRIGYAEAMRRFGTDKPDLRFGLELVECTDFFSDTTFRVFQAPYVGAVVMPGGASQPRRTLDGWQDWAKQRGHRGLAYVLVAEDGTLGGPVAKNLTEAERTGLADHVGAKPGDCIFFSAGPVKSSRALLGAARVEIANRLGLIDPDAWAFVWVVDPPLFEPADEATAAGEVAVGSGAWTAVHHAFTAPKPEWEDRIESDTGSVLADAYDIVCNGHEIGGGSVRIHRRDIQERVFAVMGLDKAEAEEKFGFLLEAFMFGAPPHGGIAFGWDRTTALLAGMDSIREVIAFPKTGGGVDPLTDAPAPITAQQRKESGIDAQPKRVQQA
Kind of assay: Assay for Asp RNA synthetase-1 from Mycobacterium tuberculosis. Also noted: scale not given: in the data most compounds retested in dose-response had high values. It counts as functional. The settings on record: 30 µM.
With `CCN(CC)C(=O)CCc1c(C)nc2cc(O)nn2c1C`, the Percent Effect is -1.56%.

With `CNC(=O)c1ccc(C2CN(C(=O)c3cncs3)CCO2)nc1` (stereo not given), the Percent Effect came out at 3.26%.

For the compound `COc1cccc(S(=O)(=O)NC(=O)COc2c(C)cccc2C)c1`, the Percent Effect was -3%.

For the compound `COc1ccc(C2CC(=O)Oc3cc(C)[nH]c(=O)c32)cc1` (stereo not given), the Percent Effect was determined as 0.232%.

As to `CC(Nc1cccc(CN2CCOC2=O)c1)C(=O)Nc1ccccc1F` (stereo not given), the Percent Effect was determined as 1.17%.

For `Cc1nn(C)c(N2CCOCC2)c1CNC(C)c1cccnc1` (stereo not given), the Percent Effect was -8.69%.

In the case of `Cc1ccc(=O)n(CC2(O)CCN(Cc3ccsc3)CC2)n1`, the Percent Effect is -3.38%.

`O=C(Cn1nc(-c2ccc(F)cc2)oc1=O)Nc1ccccc1`: the Percent Effect is -1.5%.

`CC(C)n1ccc(-c2cc(C(=O)N3CCCC3)c3ccccn23)n1`: the Percent Effect came to 2.64%.

Take `c1cnc2c(c1)cc([C@H]1CCCO1)n2CCN1CCOCC1`: the Percent Effect was 7.52%.

As to `O=C(Cn1cnnn1)N1CCCCC1Cn1cccn1` (stereo not given), the Percent Effect was -0.885%.

Regarding `CC(=O)Nc1nc(C(=O)N2CCCC2Cn2cc(C)cn2)cs1` (stereo not given), the Percent Effect was -1.84%.

Consider `CCn1nc(C)c2nc(C(C)C)nc(NCCOC)c21`, for which the Percent Effect was -2.09%.

In the case of `CN1N=C(C(=O)N(Cc2ccco2)C2CC2)CCC1=O`, the Percent Effect is -2.73%.

Turning to `Cc1noc(C(C)N2CCN(CC(=O)N3CCOCC3)CC2)n1` (stereo not given), the Percent Effect is -8.27%.

For `O=C(c1cc(C2CC2)[nH]n1)N1CCN(Cc2ccsc2)CC1`, the Percent Effect is -6.85%.

For `Cc1cccnc1NC(=O)CC1(Cn2cnnn2)CCCCC1`, the Percent Effect amounted to 7.1%.

Regarding `CCNC(=O)N1CCCC(c2noc(CC)n2)C1` (stereo not given), the Percent Effect was -2.74%.

Turning to `Cc1cc(OCC(=O)NS(=O)(=O)c2c(C)noc2C)ccc1Cl`, the Percent Effect is -2.01%.

In the case of `COc1ccc(CN2CCCC(Nc3cccc(F)c3)C2)cc1O` (stereo not given), the Percent Effect turned out to be 5.06%.

As to `CCc1cnc(C)nc1NCCN1CCCCCC1`, the Percent Effect was found to be 4.13%.

On to `CCN1CCN(CC(O)c2ccc(F)cc2)CC1` (stereo not given), for which the Percent Effect was -6.48%.

For the compound `CCN1CCC(CNC(=O)NCc2cc(-c3ccc(C)cc3)no2)C1` (stereo not given), the Percent Effect was 2.27%.

For `O=C(NCc1ccco1)[C@H]1C[C@@H]2CCN(c3ccncn3)C[C@@H]2O1`, the Percent Effect is -4.16%.

Regarding `O=C(NCc1ccc(-c2ccn[nH]2)cc1)N1CCC(N2CCCC2)C1` (stereo not given), the Percent Effect is -3.65%.

With `CC(C)NC(=O)N1CCC2(C1)CN(c1ccsc1)C(=O)CN2C` (stereo not given), the Percent Effect stood at 11.4%.

`Cc1oc(C)c(C(=O)NCc2cccnc2N(C)C)c1C`: the Percent Effect is -2.01%.

For `CNC(=O)c1cnc(/C=C/c2ccc(OC)c(O)c2)s1`, the Percent Effect amounted to 1.65%.

Take `CNC(=O)[C@H]1C[C@@H]2CN(S(=O)(=O)c3ccccc3)C[C@@H]2N1C(C)=O`: the Percent Effect is 2.08%.

Consider `O=c1c2ccccc2nc2n1CCN(Cc1cccs1)CC2`, for which the Percent Effect was determined as 1.35%.

Turning to `N#Cc1ccc(CN2CCN(C(=O)c3cc(C4CC4)[nH]n3)CC2)cc1`, the Percent Effect is -2.71%.

Regarding `CC(C)Oc1cc(N2CCC(N3CCC(O)CC3)CC2)nc(N)n1`, the Percent Effect was -2.8%.

As to `Cc1cnn(C2CCCN(C(=O)c3cnc4ccccc4n3)C2)c1` (stereo not given), the Percent Effect came to 9.11%.

`CCc1noc(C(C)N2CCN(Cc3nnc(C4CC4)o3)CC2)n1` (stereo not given): the Percent Effect was -4.98%.

Take `CCOC(=O)c1c(NC(=O)CN2CCN(C(C)=O)CC2)sc2c1CCC2`: the Percent Effect is -3.95%.

For `O=C(c1ccc(F)cc1Cl)N1CCC(Nc2cccnn2)CC1`, the Percent Effect came to 4.05%.

Take `CC(C)n1ccnc1C1CCN(Cc2ccc(Cl)s2)CC1`: the Percent Effect turned out to be 4.1%.

As to `COCC(=O)N(C)Cc1ccc(Cl)c(Cl)c1`, the Percent Effect was -3.56%.

Turning to `COc1c(CNCC(c2cccc(F)c2)N(C)C)c(C(C)C)nn1C` (stereo not given), the Percent Effect is -3.2%.

As to `COCc1noc(C2(c3ccc(F)cc3)CCOCC2)n1`, the Percent Effect is -2.06%.
